Assay outcomes deposited in PubChem BioAssay by National Center for Advancing Translational Sciences (NCATS).
Sampled rows, rich in hits. Any-hit rate of the full collection: about 6.5%.
Lassa entry inh: qHTS for Inhibitors of binding or entry into cells for Lassa Virus; Lassa virus pseudotype entry inhibition, cell reporter; actives 1.2% (n = 300,000); Potency, µM (doses to about 37.9 µM), inactives show at the top dose activity change, negative = inhibition, most hits filed as inhibitors; calls by dose curve; tested in HEK293 cells; further: potency means the concentration at half of the fitted maximal effect; nearly all actives have a fitted effect of over 50% in size
FMDV antiviral: High Throughput Screening for Foot and Mouth Disease Virus Antivirals | AID 1159524, 2015 | actives 1.2% (n = 410,000) | Potency, µM (titrated, usually from 57.9 µM), for the others: at the top dose activity change, negative = inhibition, most hits filed as inhibitors | FMDV antiviral cell-based qHTS; calls by dose curve; tested in HEK293T cells; further: read-out not given here; potency means the concentration at half of the fitted maximal effect; nearly all actives have a fitted effect of over 45% in size
HCMV inh: qHTS Assay for inhibitors of the human cytomegalovirus (HCMV) | activity change, negative = inhibition, % at 57.5 µM | actives 4.5% (n = 410,000) | HFF cells, HCMV-luciferase reporter, 72 h; hits give low values; in the data active means activity change below about -60%; inconclusive means no clear call, values can overlap the other calls; inactive means above about -39%
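Two compound doses tested in HFFs infected with HCMV-luciferase, MOI 1 PFU/cell, 72 h at 37C. Lysate luminescence read with OneGlo; data normalized against buffer-only and 10uM Salinomycin inhibitor controls.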
Marburg entry inh: qHTS for inhibitors of binding or entry into cells for Marburg Virus; AID 540276, 2011; Potency, µM (highest dose often 37.8 µM), for inactives: top-dose activity change, negative = inhibition, most hits filed as inhibitors; actives 1.8% (n = 300,000); Marburg virus pseudotyped entry inhibition, cell reporter; calls by dose curve; tested in HEK293 cells; further: potency means the concentration at half of the fitted maximal effect
Vaccinia Venus: qHTS for Stage-Specific Inhibitors of Vaccinia Orthopoxvirus: Venus Reporter Primary qHTS | Vaccinia virus Venus reporter expression, fluorescence | Potency, µM (highest dose often 36.5 µM), inactives show top-dose activity change, negative = inhibition, hits mostly inhibitors | actives 0.46% (n = 330,000) | AID 720580, 2013; calls by dose curve; tested in A549 cells; further: potency means the concentration at half of the fitted maximal effect; nearly all actives have a fitted effect of over 30% in size
Vaccinia mCherry: qHTS for Stage-Specific Inhibitors of Vaccinia Orthopoxvirus: mCherry Reporter Primary qHTS; Vaccinia virus mCherry reporter infection, fluorescence; Potency, µM (top dose mostly 36.5 µM), for the others: at the highest dose activity change, negative = inhibition, actives largely listed as inhibitors; actives 0.63% (n = 310,000); AID 720579, 2013; calls by dose curve; tested in A549 cells; further: potency means the concentration at half of the fitted maximal effect; nearly all actives have a fitted effect of over 35% in size
The depositor's hits bear a star; i = inactive; ? = inconclusive; nt = not tested or not shown; [ ] = remark or other dose. On the % scale 0 is the no-effect control and ±100 the full control effect.

SMILES	Lassa entry inh	FMDV antiviral	HCMV inh	Marburg entry inh	Vaccinia Venus	Vaccinia mCherry
CCN(CC)c1ccc(/C=N\NC(=O)c2cccc3cc[nH]c23)cc1	?	16%	-63*	-8%	?	-17%
COc1ccccc1NS(=O)(=O)c1cc(NC(=O)c2[nH]c(C)c(C(C)=O)c2C)ccc1N1CCOCC1	nt	16%	-90*	nt	nt	nt
COc1ccccc1Nc1c2c(nc3ccc(NC(=O)c4cccc(F)c4)cc13)CCCC2	?	32µM*	-107*	?	?	11µM*
CCN1/C(=C/C=C/c2sc3ccccc3[n+]2CC)Sc2ccccc21	nt	14µM*	nt	nt	i	i
CCOC(=O)c1[nH]c(C=O)c(C(=O)OCC)c1C	?	16%	-96*	?	3%	1%
CCN1CCC[C@@H]1CNC(=O)c1cc(S(N)(=O)=O)ccc1OC	nt	nt	nt	-32%	nt	nt
COc1cccc(OCCn2cc(/C=N/NC(=O)c3ccncc3)c3ccccc32)c1	6%	?	29	?	-19%	-24%
CNCCCOc1ccc(C(C)(C)c2ccccc2)cc1	nt	nt	nt	0%	nt	nt
CC(=O)Nc1cccc(-c2cn3ccc(C)cc3n2)c1	nt	65%	73	nt	nt	nt
O=C(O)C[C@H]1c2ccc(C(F)(F)F)cc2S(=O)(=O)N1C1CCCCC1	nt	51%	-23	nt	-10%	-10%
O=C(O)c1ccccc1-c1c2ccc(=O)cc-2oc2cc(O)ccc12	28µM*	nt	nt	35µM*	nt	nt
COC(=O)/C=C1\N/C(=N\c2nc(C)cc(C)n2)N(c2ccc(C)c(C)c2)C1=O	?	25µM*	44	-16%	?	?
CC12CCC(C/C1=N\OC(=O)c1ccc(F)cc1)C2(C)C (stereo not given)	1%	-2%	-6	0%	nt	nt
Clc1ccc(-c2n[nH]c3c2CCCC3)cc1	16%	42%	-72*	0%[46.1 µM]	1%	i
CCn1c(Oc2ccccc2C)nc2c1c(=O)n(C)c(=O)n2C	nt	-9%	-74*	nt	nt	nt
CC1=C(C(=O)Nc2cc(C(=O)N3CCC(C)CC3)ccc2C)SCCO1	nt	-8%	-63*	nt	24%[7.34 µM]	10%[7.34 µM]
COc1ccc(-c2cc(=Nc3c(C)n(C)n(-c4ccccc4)c3=O)c3ccccc3o2)cc1	7%[46.1 µM]	-4%	89	?	-24%	-2%
COc1cc(SC)ccc1C(=O)Nc1ccc(Br)cn1	nt	-93%	-83*	nt	nt	nt
O=C(Cc1ccccc1)NCC(=O)Nc1cccc(Cl)c1	-12%	21%	-22	?	-4%	-10%
CC1SC(=S)N(c2ccc(N(C)C)cc2)C1=O (stereo not given)	4%[46.1 µM]	0%	-71*	1%[46.1 µM]	-29%	11µM*
CN1/C(=C\C(=O)c2cncc(Br)c2)C(C)(C)c2ccccc21	?	?	-73*	?	28%	-14%
O=C(CCl)N(c1ccccc1)c1c[nH]c2ccccc12	?	?	-103*	?	?	?
COc1cc(-c2noc(C)c2C#Cc2ccc(N)cc2)cc(OC)c1OC	nt	10%	-19	nt	?	-30%
Nc1c(C(=O)NCc2ccccc2)nnn1Cc1cccc(Br)c1	?	1%	-27	-19%[46.1 µM]	-20%[7.34 µM]	-30%[7.34 µM]
COC(=O)c1cc(NC(=O)C(C)c2ccc(CC(C)C)cc2)ccc1O (stereo not given)	?	-5%	-79*	?	-8%	?
SMILES	Lassa entry inh	FMDV antiviral	HCMV inh	Marburg entry inh	Vaccinia Venus	Vaccinia mCherry
C/C(=N\NC(=O)c1ccccc1OCc1ccc(F)cc1)c1ccccn1	nt	-22%	-102*	nt	nt	nt
COc1ccc(Nc2nc(NC(C)(C)C)nc(N3CCCC3)n2)c(OC)c1	-21%	?	-89*	5.2µM*	nt	nt
Cc1ccc(OCCSc2nc3ccccc3n2CC(=O)NC(C)C)cc1	?	-7%	2	1%[46.1 µM]	-6%	-9%
Cc1cccc(N=C2Sc3nc4c(C)c(C)ccc4cc3CN2CCN2CCOCC2)c1	23µM*	-29%	-7	16µM*	?	-11%
COc1ccccc1-c1ccnc(-n2ncc(C(=O)N(C)CCc3ccccn3)c2C)n1	nt	19%	nt	nt	2%	-17%
CCC1S/C(=N/N=C/c2ccco2)N(Cc2ccccc2C)C1=O (stereo not given)	nt	-7%	-20	nt	nt	nt
CCCCCCN1C[C@H](n2cc(COC(=O)c3ccccc3)nn2)[C@@H](O)C[C@@H]1c1ccc(Cl)cc1	nt	?	?	nt	10µM*	?
Cn1ccnc1SCC(=O)c1ccc2ccccc2c1	-23%	20%	26	?	-5%	-4%
O=[N+]([O-])c1cc(-c2csc(NCCc3nc4cc(C(F)(F)F)ccc4n3CCCO)n2)ccc1Cl	nt	?	16	nt	-11%	i
CN(c1ccccc1)S(=O)(=O)c1cccc(C(=O)NNC(=O)c2ccccc2)c1	-10%	?	?	?	-18%	-8%
COc1ccc(C(C)(C)C)cc1S(=O)(=O)n1ccnc1C	?	46%	-70*	-3%	5%	-9%
Cc1ccccc1-c1ccc(C(=O)NCc2ccccc2)o1	?	50%	72	11%	?	-16%
C=CCc1cccc(/C=N/NC(=O)CNc2ccccc2OC)c1O	nt	-26%	-98*	nt	nt	nt
C=C(C(=O)c1ccccc1)C(CC(=O)c1ccccc1)c1ccccc1 (stereo not given)	10µM*	18µM*	-101*	?	?	13µM*
CC(C)CN(C(=O)COC(=O)c1ccc2c(c1)NC(=O)CS2)C1CCS(=O)(=O)C1 (stereo not given)	1%	-5%	-84*	-5%	-14%	nt
COc1ccccc1N(CC(=O)Nc1ccccc1C)S(C)(=O)=O	1%	nt	-61*	3%	-11%	-10%
COc1ccc(Cl)c(Cn2c(NCCN)nc3c2c(=O)n(C)c(=O)n3C)c1	18%[46.1 µM]	5%	-5	-26%[46.1 µM]	-15%	-14%
Cc1ccsc1/C=C/c1ccc2cccc(O)c2n1	?	0%	105	?	nt	nt
C=CCOc1ccc(/C(O)=C2\C(=O)C(=O)N(CCN(C)C)[C@@H]2c2cccs2)cc1	nt	nt	nt	7%[46.1 µM]	nt	nt
